Laboratory results reported in PubChem BioAssay (EPA / NIEHS).
Active and inactive are the calls of the source. Rule for the calls: active = hit-call score of the fitted dose curve at least 0.9, where 1 is the maximum; inactive = score below 0.9.

test: ATG_M_19_CIS: Attagene CIS-FACTORIAL HepG2 Assay for M19 Transcription Factor (Internal Marker) (AID 2282939); conditions: HepG2 Attagene CIS-FACTORIAL M19 internal marker reporter; actives raise or lower the signal
Experimental: ATG_CIS is a cell-based, multiplexed-readout assay that uses HepG2, a human liver cell line, with measurements taken at 24 hours after chemical dosing in a 24-well plate.ATG_M_19_CIS is one of 52 assay component(s) measured or calculated from the ATG_CIS assay. It is designed to make measurements of mRNA induction, a form of inducible reporter, as detected with fluorescence intensity signals by Reverse transcription polymerase chain reaction (RT-PCR) and Capillary electrophoresis technology.Data from the assay component ATG_M_19_CIS was analyzed into 1 assay endpoint. This assay endpoint, ATG_M_19_CIS, was analyzed with bidirectional fitting relative to DMSO as the negative control and baseline of activity. Using a type of inducible reporter, measures of mRNA for gain or loss-of-signal activity can be used to understand the background control at the transcription factor-level as they relate to the gene . Furthermore, this assay endpoint can be referred to as a secondary readout, because this assay has produced multiple assay endpoints where this one serves a background control function. To generalize the intended target to other relatable targets, this assay endpoint is annotated to the background measurement intended target family, where the subfamily is internal marker.
Human liver HepG2 cells are transiently transfected with multiple reporter transcription units (MRTUs) in 6-well plates using FuGene 6 reagent (Roche; 3 ml FuGene/1 mg DNA). The MRTU constructs are regulated by a cis-regulating element (promoter). […] A major difference between the CIS and TRANS system is that in CIS activities of endogenous TFs are measured, whereas the TRANS assay evaluates changes in activities of exogenous, chimeric NR-Gal4 proteins. […] At the end of 24 hour incubation, total RNA was isolated using TriZol reagent (Invitrogen). The isolated RNA is then reverse-transcribed using oligo(dT) primer and Mo-MLV reverse transcriptase (Invitrogen) with DNAse I (Ambion) treatment for 30 min. The one-tenth of the produced cDNA was amplified by PCR using Taq DNA polymerase (Invitrogen) and two reporter sequence-specific primers. The PCR products were fluorescently labeled by primer extension with 6-arboxyfluorescein (6-FAM) 5'-labeled reporter sequence-specific primer (2 min at 95 C, 20 s at 68 C and 10 min at 72 C) and these products were digested with 5U of HpaI (New England Biolabs) for 2h at 37 C. The fragments were purified using Qiaquick PCR columns (Qiagen), analyzed on an ABI 3130xL genetic analyzer (Applied Biosystems) with peak positions identified by using a set of X-rhodamine (ROX)-labeled MapMarker1000 molecular weight standards (BioVentures). The raw capillary electrophoresis data was processed using Attagraph software (Attagene).

outcome, inactive:
CCCCCCCCCCCCCOS(=O)(=O)O, Cc1ccc2sc3cccc(C)c3c2c1, Clc1sc(Cl)c(Cl)c1Cl, CCOC(=S)SSC(=S)OCC, CC(C)(N)CO, CC(=O)OCc1ccc2c(c1)OCO2, COc1ccc(Nc2ccccc2)c(C)c1, OC1C(O)C(O)C(O)C(O)C1O (stereo not given), CCCCCCOC(=O)CC, CCC(=O)OCc1ccccc1, CC1=CCC(O)(C(C)C)CC1 (stereo not given), CC1=CCC2C(C1)C2(C)C (stereo not given), CC(C)(C#N)c1cc(Cn2cncn2)cc(C(C)(C)C#N)c1, CCCCNC(=O)NS(=O)(=O)c1ccc(C)cc1, O=Cc1ccc(Cl)c([N+](=O)[O-])c1, CC(=O)C(=O)O, C=C(C)C(=O)O[C@H]1C[C@@H]2CC[C@@]1(C)C2(C)C, CC1COc2ccccc2N1C(=O)C(Cl)Cl (stereo not given), COC(C)CCO (stereo not given), CCCCCCCCCCCCCC(=O)O, CC(=O)O[C@]1(C(C)=O)CC[C@H]2[C@@H]3C[C@H](C)C4=CC(=O)CC[C@]4(C)[C@H]3CC[C@@]21C, CCn1c2ccccc2c2cc(N)ccc21, NCCCCCCN, CC(C#N)(CCC(=O)O)N=NC(C)(C#N)CCC(=O)O (stereo not given), COc1cc(C(C)(C)C)c(O)c(C(C)(C)C)c1, N#Cc1ccccc1, C=C(C)[C@@H]1CC[C@@H](C)C[C@@H]1O, CC1=CC(=O)NS(=O)(=O)O1, Cc1cc(C2(c3cc(C)c(O)cc3C)OS(=O)(=O)c3ccccc32)c(C)cc1O, CCC(=O)/C=C/C1C(C)=CCCC1(C)C (stereo not given), CCC(C)CCCC(C)(C)O (stereo not given), OCCOc1cccc(OCCO)c1, CCCCCCC#CC(=O)OC, O=C(O)CCSCCC(=O)O, CC(=O)[C@H]1CC[C@H]2[C@@H]3CC=C4C[C@@H](O)CC[C@]4(C)[C@H]3CC[C@]12C, [Ca+2], C=CC[N+](C)(C)CC=C, C=C[C@@H](C)CCC=C(C)C, C=CC(=O)NCOCC(C)C, CC(=O)OCCOC(C)=O
